Laboratory results reported in the supplement of paper PMC4466140.

biological target: AgAbp1; assay: SPOT peptide array binding signal intensity (averaged, normalized) (arbitrary units (background-subtracted, floor 0; scale differs between SH3 domains)); higher = stronger binding of the SH3 domain to the peptide
In short: (§1)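 To measure binding, SH3 domains from four yeast species were fused to GST, expressed in E. coli BL21(DE3) and purified on glutathione Sepharose. Each domain was incubated at 10 μg/ml overnight at 4°C on cellulose membranes with synthetic 15-mer peptides whose cysteines were replaced by serines. Anti-GST antibody, an HRP anti-mouse secondary and luminol were used for detection, and images were quantified with Genespotter. Reported binding signal is normalized, background-subtracted spot intensity averaged over replicates, in arbitrary units that differ between domains.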

Binder	SPOT peptide array binding signal intensity
SSTPTTPERPKRKSG	128
RSVKRPRRAPRPVVS	124

biological target: AgBbc1; assay: as above
In short: as §1

Binder	SPOT peptide array binding signal intensity
SSTPTTPERPKRKSG	2110
RSVKRPRRAPRPVVS	434

biological target: AgBem1-D1; assay: as above
In short: as §1

Binder	SPOT peptide array binding signal intensity
SSTPTTPERPKRKSG	≤ 0
RSVKRPRRAPRPVVS	116

biological target: AgBzz1-D1; assay: as above
In short: as §1

Binder	SPOT peptide array binding signal intensity
SSTPTTPERPKRKSG	36.5
RSVKRPRRAPRPVVS	54.5

biological target: AgBzz1-D2; assay: as above
In short: as §1

Binder	SPOT peptide array binding signal intensity
SSTPTTPERPKRKSG	21
RSVKRPRRAPRPVVS	19

biological target: AgCyk3; assay: as above
In short: as §1

Binder	SPOT peptide array binding signal intensity
SSTPTTPERPKRKSG	2
RSVKRPRRAPRPVVS	2

biological target: AgFus1; assay: as above
In short: as §1

Binder	SPOT peptide array binding signal intensity
SSTPTTPERPKRKSG	≤ 0
RSVKRPRRAPRPVVS	372

biological target: AgHof1; assay: as above
In short: as §1

Binder	SPOT peptide array binding signal intensity
SSTPTTPERPKRKSG	≤ 0
RSVKRPRRAPRPVVS	49

biological target: AgHse1; assay: as above
In short: as §1

Binder	SPOT peptide array binding signal intensity
SSTPTTPERPKRKSG	≤ 0
RSVKRPRRAPRPVVS	592

biological target: AgLsb1; assay: as above
In short: as §1

Binder	SPOT peptide array binding signal intensity
SSTPTTPERPKRKSG	1
RSVKRPRRAPRPVVS	4.5

biological target: AgLsb4; assay: as above
In short: as §1

Binder	SPOT peptide array binding signal intensity
SSTPTTPERPKRKSG	602
RSVKRPRRAPRPVVS	150

biological target: AgMyo5; assay: as above
In short: as §1

Binder	SPOT peptide array binding signal intensity
SSTPTTPERPKRKSG	≤ 0
RSVKRPRRAPRPVVS	1.25

biological target: AgNbp2; assay: as above
In short: as §1

Binder	SPOT peptide array binding signal intensity
SSTPTTPERPKRKSG	≤ 0
RSVKRPRRAPRPVVS	908

biological target: AgRvs167; assay: as above
In short: as §1

Binder	SPOT peptide array binding signal intensity
SSTPTTPERPKRKSG	18.3
RSVKRPRRAPRPVVS	2.17

biological target: AgSho1; assay: as above
In short: as §1

Binder	SPOT peptide array binding signal intensity
SSTPTTPERPKRKSG	≤ 0
RSVKRPRRAPRPVVS	5

biological target: AgSla1-D1-D2; assay: as above
In short: as §1

Binder	SPOT peptide array binding signal intensity
SSTPTTPERPKRKSG	≤ 0
RSVKRPRRAPRPVVS	15

biological target: AgSla1-D3; assay: as above
In short: as §1

Binder	SPOT peptide array binding signal intensity
SSTPTTPERPKRKSG	1.25
RSVKRPRRAPRPVVS	6.25

biological target: CaAbp1-D1; assay: as above
In short: as §1

Binder	SPOT peptide array binding signal intensity
SSTPTTPERPKRKSG	514
RSVKRPRRAPRPVVS	586

biological target: CaAbp1-D2; assay: as above
In short: as §1

Binder	SPOT peptide array binding signal intensity
SSTPTTPERPKRKSG	1000
RSVKRPRRAPRPVVS	430

biological target: CaBbc1; assay: as above
In short: as §1

Binder	SPOT peptide array binding signal intensity
SSTPTTPERPKRKSG	2820
RSVKRPRRAPRPVVS	663

biological target: CaBem1-D1; assay: as above
In short: as §1

Binder	SPOT peptide array binding signal intensity
SSTPTTPERPKRKSG	8
RSVKRPRRAPRPVVS	140

biological target: CaBzz1-D1; assay: as above
In short: as §1

Binder	SPOT peptide array binding signal intensity
SSTPTTPERPKRKSG	63.5
RSVKRPRRAPRPVVS	108

biological target: CaBzz1-D2; assay: as above
In short: as §1

Binder	SPOT peptide array binding signal intensity
SSTPTTPERPKRKSG	36.2
RSVKRPRRAPRPVVS	165

biological target: CaCyk3; assay: as above
In short: as §1

Binder	SPOT peptide array binding signal intensity
SSTPTTPERPKRKSG	166
RSVKRPRRAPRPVVS	106

biological target: CaFus1; assay: as above
In short: as §1

Binder	SPOT peptide array binding signal intensity
SSTPTTPERPKRKSG	48.5
RSVKRPRRAPRPVVS	208

biological target: CaHof1; assay: as above
In short: as §1

Binder	SPOT peptide array binding signal intensity
SSTPTTPERPKRKSG	0.5
RSVKRPRRAPRPVVS	2

biological target: CaHse1; assay: as above
In short: as §1

Binder	SPOT peptide array binding signal intensity
SSTPTTPERPKRKSG	≤ 0
RSVKRPRRAPRPVVS	47.5

biological target: CaLsb1; assay: as above
In short: as §1

Binder	SPOT peptide array binding signal intensity
SSTPTTPERPKRKSG	≤ 0
RSVKRPRRAPRPVVS	0.75

biological target: CaLsb4; assay: as above
In short: as §1

Binder	SPOT peptide array binding signal intensity
SSTPTTPERPKRKSG	7900
RSVKRPRRAPRPVVS	1720

biological target: CaMyo5; assay: as above
In short: as §1

Binder	SPOT peptide array binding signal intensity
SSTPTTPERPKRKSG	0.25
RSVKRPRRAPRPVVS	2

biological target: CaNbp2; assay: as above
In short: as §1

Binder	SPOT peptide array binding signal intensity
SSTPTTPERPKRKSG	28.5

biological target: CaRvs167; assay: as above
In short: as §1

Binder	SPOT peptide array binding signal intensity
SSTPTTPERPKRKSG	110

biological target: CaRvs167-3; assay: as above
In short: as §1

Binder	SPOT peptide array binding signal intensity
SSTPTTPERPKRKSG	≤ 0

biological target: CaSho1; assay: as above
In short: as §1

Binder	SPOT peptide array binding signal intensity
SSTPTTPERPKRKSG	9.5

biological target: CaSla1-D1-D2; assay: as above
In short: as §1

Binder	SPOT peptide array binding signal intensity
SSTPTTPERPKRKSG	480

biological target: CaSla1-D3; assay: as above
In short: as §1

Binder	SPOT peptide array binding signal intensity
SSTPTTPERPKRKSG	≤ 0

biological target: ScAbp1; assay: as above
In short: as §1

Binder	SPOT peptide array binding signal intensity
SSTPTTPERPKRKSG	66

biological target: ScBbc1; assay: as above
In short: as §1

Binder	SPOT peptide array binding signal intensity
SSTPTTPERPKRKSG	2030

biological target: ScBem1-D1; assay: as above
In short: as §1

Binder	SPOT peptide array binding signal intensity
SSTPTTPERPKRKSG	3

biological target: ScBzz1-D1; assay: as above
In short: as §1

Binder	SPOT peptide array binding signal intensity
SSTPTTPERPKRKSG	15

biological target: ScBzz1-D2; assay: as above
In short: as §1

Binder	SPOT peptide array binding signal intensity
SSTPTTPERPKRKSG	7.5

biological target: ScCyk3; assay: as above
In short: as §1

Binder	SPOT peptide array binding signal intensity
SSTPTTPERPKRKSG	≤ 0

biological target: ScFus1; assay: as above
In short: as §1

Binder	SPOT peptide array binding signal intensity
SSTPTTPERPKRKSG	≤ 0

biological target: ScHof1; assay: as above
In short: as §1

Binder	SPOT peptide array binding signal intensity
SSTPTTPERPKRKSG	≤ 0

biological target: ScHse1; assay: as above
In short: as §1

Binder	SPOT peptide array binding signal intensity
SSTPTTPERPKRKSG	33.5

biological target: ScLsb1; assay: as above
In short: as §1

Binder	SPOT peptide array binding signal intensity
SSTPTTPERPKRKSG	260

biological target: ScLsb2; assay: as above
In short: as §1

Binder	SPOT peptide array binding signal intensity
SSTPTTPERPKRKSG	1

biological target: ScLsb3; assay: as above
In short: as §1

Binder	SPOT peptide array binding signal intensity
SSTPTTPERPKRKSG	5780

biological target: ScLsb4; assay: as above
In short: as §1

Binder	SPOT peptide array binding signal intensity
SSTPTTPERPKRKSG	836

biological target: ScMyo3; assay: as above
In short: as §1

Binder	SPOT peptide array binding signal intensity
SSTPTTPERPKRKSG	≤ 0

biological target: ScMyo5; assay: as above
In short: as §1

Binder	SPOT peptide array binding signal intensity
SSTPTTPERPKRKSG	≤ 0

biological target: ScNbp2; assay: as above
In short: as §1

Binder	SPOT peptide array binding signal intensity
SSTPTTPERPKRKSG	≤ 0

biological target: ScPex13; assay: as above
In short: as §1

Binder	SPOT peptide array binding signal intensity
SSTPTTPERPKRKSG	78.2

biological target: ScRvs167; assay: as above
In short: as §1

Binder	SPOT peptide array binding signal intensity
SSTPTTPERPKRKSG	902

biological target: ScSho1; assay: as above
In short: as §1

Binder	SPOT peptide array binding signal intensity
SSTPTTPERPKRKSG	≤ 0

biological target: ScSla1-D1-D2; assay: as above
In short: as §1

Binder	SPOT peptide array binding signal intensity
SSTPTTPERPKRKSG	290

biological target: ScSla1-D3; assay: as above
In short: as §1

Binder	SPOT peptide array binding signal intensity
SSTPTTPERPKRKSG	15

biological target: SpAbp1-D1; assay: as above
In short: as §1

Binder	SPOT peptide array binding signal intensity
SSTPTTPERPKRKSG	85

biological target: SpBbc1; assay: as above
In short: as §1

Binder	SPOT peptide array binding signal intensity
SSTPTTPERPKRKSG	22.2

biological target: SpBzz1-D1; assay: as above
In short: as §1

Binder	SPOT peptide array binding signal intensity
SSTPTTPERPKRKSG	64

biological target: SpBzz1-D2; assay: as above
In short: as §1

Binder	SPOT peptide array binding signal intensity
SSTPTTPERPKRKSG	≤ 0

biological target: SpCyk3; assay: as above
In short: as §1

Binder	SPOT peptide array binding signal intensity
SSTPTTPERPKRKSG	≤ 0

biological target: SpHof1; assay: as above
In short: as §1

Binder	SPOT peptide array binding signal intensity
SSTPTTPERPKRKSG	2.5

biological target: SpHof1-2; assay: as above
In short: as §1

Binder	SPOT peptide array binding signal intensity
SSTPTTPERPKRKSG	2

biological target: SpHof1-3; assay: as above
In short: as §1

Binder	SPOT peptide array binding signal intensity
SSTPTTPERPKRKSG	177

biological target: SpHse1; assay: as above
In short: as §1

Binder	SPOT peptide array binding signal intensity
SSTPTTPERPKRKSG	11

biological target: SpLsb1; assay: as above
In short: as §1

Binder	SPOT peptide array binding signal intensity
SSTPTTPERPKRKSG	1030

biological target: SpLsb4; assay: as above
In short: as §1

Binder	SPOT peptide array binding signal intensity
SSTPTTPERPKRKSG	8450

biological target: SpMyo1; assay: as above
In short: as §1

Binder	SPOT peptide array binding signal intensity
SSTPTTPERPKRKSG	≤ 0

biological target: SpNbp2; assay: as above
In short: as §1

Binder	SPOT peptide array binding signal intensity
SSTPTTPERPKRKSG	≤ 0

biological target: SpPex13; assay: as above
In short: as §1

Binder	SPOT peptide array binding signal intensity
SSTPTTPERPKRKSG	≤ 0

biological target: SpRvs167; assay: as above
In short: as §1

Binder	SPOT peptide array binding signal intensity
SSTPTTPERPKRKSG	450

biological target: SpSla1-D1-D2; assay: as above
In short: as §1

Binder	SPOT peptide array binding signal intensity
SSTPTTPERPKRKSG	8

biological target: SpSla1-D3; assay: as above
In short: as §1

Binder	SPOT peptide array binding signal intensity
SSTPTTPERPKRKSG	≤ 0
